Results taken from PubChem BioAssay AID1578 (Sanford-Burnham Center for Chemical Genomics, 2009).
In all, about 290,000 compounds went through this assay and about 3,000 (1%) were called active. No stated cut-off is given here; in the data, active means inhibition mostly above about 36% (no sharp cut-off); inactive means mostly below about 34%. Only a selection was taken, and actives are over-represented in it overall.

Test: inhibition of NOD1-driven NF-kB reporter – cell-based, luminescence, uHTS, primary screen (AID 1578);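 further: HEK-293T reporter cells stimulated with the NOD1 agonist gamma-tri-DAP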
Conditions: NOD1-driven NF-kB luciferase reporter cells, at 4 µM, hits give high values

inhibition, inactive:
CN(C(=O)COC(=O)c1cc(S(=O)(=O)N2CCCCC2)ccc1N1CCOCC1)C1CCS(=O)(=O)C1 (stereo unspecified) -0.1%
O=S(=O)(c1ccccc1)c1ncc(C(F)(F)F)cc1O -25.1%
CC(=O)c1c(C)n(-c2cccc(Cl)c2)c2ccc(O)cc12 -4.6%
CC(=O)c1sc(N/N=C\c2cccc(Br)c2)nc1C 3.9%
COc1cc2c(cc1OC)C(c1ccccc1)N(C(=O)c1ccco1)CC2 (stereo unspecified) 3.6%
O=[N+]([O-])c1ccc(N=Nc2c(Cl)cc(O)cc2Cl)cc1 16.5%
CCc1ccc(C(=O)COC(=O)C(CCSC)NC(=O)c2ccccc2)cc1 (stereo unspecified) 16.6%
O=C(CN1CCc2ccccc2C1)NCC(=O)Nc1ccc(F)cc1 -25.2%
COc1ccc(NC(=O)NCc2ccco2)cc1OC -24.4%
Cc1nnn(C23C[C@@H]4C[C@@H](CC(C(=O)N5CCN(c6ccccc6)CC5)(C4)C2)C3)n1 -7%
O=C(Cn1c(=O)c2sccc2n(Cc2ccc([N+](=O)[O-])cc2)c1=O)NCCc1ccccc1 -16.6%
COc1cccc2sc(Nc3nnc(-c4ccc(F)cc4)o3)nc12 -29.8%
O=C(O)c1ccc2c(=O)n3c(nc2c1)/C(=C/c1ccccc1Br)CC3 -85.4%
C/C(=N\Nc1nc2ccccc2[nH]1)c1cc2ccccc2o1 -21.6%
O=C(CN1CCSc2ccccc21)NCCCc1ccccc1 -29.8%
O=c1c(-c2ccc(Cl)cc2)c[nH]n1-c1ccccc1 -5.7%
Cc1ccc(C(=O)NC(NCc2ccccc2)C(Cl)(Cl)Cl)cc1 (stereo unspecified) 5.2%
C=CCn1c(=O)c2c(nc3n2CCS3)n(C)c1=O 5.1%
Cc1cc(C(=O)COC(=O)CN(C)S(=O)(=O)c2ccc(Cl)cc2)c(C)n1Cc1cccs1 -20.9%
CC(=O)c1c(-c2ccccc2)[nH]c2ccccc12 5.8%
COc1ccc2cnn(-c3ccc(OC(F)(F)F)cc3)c(=O)c2c1OC -0.3%
CSc1cccc(NS(=O)(=O)c2ccccc2)c1 -20.4%
COc1ccc2nc(NCCCO)[nH]c2c1 -28.1%
Nc1nc(Nc2ccc(Cl)cc2)nc2ccccc12 24.4%
Cc1ccc(-n2c([S-])c(C(=O)NC(C)c3ccccc3)[n+]3ccccc23)cc1 (stereo unspecified) -40.2%
CCN(CC(=O)NCc1ccc(Cl)cc1)C(=O)/C=C/c1ccc(Cl)c([N+](=O)[O-])c1 -18.8%
CCN(CC)C(=O)Oc1ccc2ccccc2c1Br -53.4%
CCCCOc1ccccc1C(=O)N(Cc1ccco1)C1CCS(=O)(=O)C1 (stereo unspecified) 25.4%
CC1CCCN(C(=O)CCNS(=O)(=O)c2ccc3c(c2)oc(=O)n3C)C1 (stereo unspecified) -23.9%
COc1cccc(/C=N/c2oc(-c3ccccc3)cc2C#N)c1O -11%
CC(C)[C@H](NC(=O)N1CCn2c1nc1ccccc12)C(=O)N[C@@H](C(=O)O)c1ccccc1 1.1%
Fc1ccc(-n2nnnc2-c2ccccc2Cl)cc1 -26.4%
CCCc1cc(-c2[nH]ncc2-c2ccc3c(c2)OCCCO3)c(O)cc1O 17.6%
COc1ccc(N2CCN(C(c3ccccc3OC)c3nnnn3C3CCCC3)CC2)cc1 (stereo unspecified) -19.3%
Cc1ccc(C(=O)COC(=O)c2cc(Cl)nc3ccccc23)cc1 -10.7%
O=C(C/C=N/OCc1ccc(Cl)cc1Cl)c1ccc(Cl)cc1 19.3%
COC(=O)C1(CCSC)NC(c2ccco2)C2C(=O)N(C)C(=O)C21 (stereo unspecified) -7.2%
COc1ccccc1CNC(=O)C(C)n1nc(C)n2c(cc3occc32)c1=O (stereo unspecified) -26.7%
Cc1nc(N2CCN(c3ccccn3)CC2)c2c(C)c(C(=O)Nc3ccc(Cl)cc3)sc2n1 -14%
O=C(Nc1ccccc1)C12CC3CC(C1)CC(n1cnc([N+](=O)[O-])n1)(C3)C2 1.9%
COC(=O)c1ccc(NC(=O)NCCCl)cc1 -34.1%
O=C(c1ccc(Cl)c(S(=O)(=O)N2CCCCC2)c1)N1CCCCC1 -30.5%
COCCCn1c(SCc2ccccc2)nc2cc(OC)c(OC)cc2c1=N 5.9%
CCCCOC(=O)C1C2C=C[C@]3(CN(C(C)c4ccc(OC)cc4)C(=O)[C@H]13)O2 (stereo partly specified) 11.8%
CCCC(=O)C1=C(O)C(C(=O)OC)C(C)(C)CC1=NC (stereo unspecified) 11.5%
Cc1ccc(CN(C(=O)c2ccc([N+](=O)[O-])cc2)C2CCS(=O)(=O)C2)o1 (stereo unspecified) -50%
CN(c1ccccc1)S(=O)(=O)c1ccc(Cl)c(C(=O)Nc2ccc(N3CCOCC3)cc2)c1 -13%
CS(=O)(=O)N(CC(=O)NCC1CCCO1)c1cccc([N+](=O)[O-])c1 (stereo unspecified) -15%
CCc1ccc(N2CN=c3s/c(=C\c4ccccc4)c(=O)n3C2)cc1 -13%
O=C(Nc1ccc(O)cc1)/C(=C\C=C\c1ccccc1)NC(=O)c1ccccc1 -13.3%
COc1ccc(NC(=O)Cc2c(C)n(C(=O)c3ccc(Cl)cc3)c3ccc(OC)cc23)cc1 -13.3%
O=C(Nc1ccc(F)cc1)c1nc[nH]c1C(=O)O -6.5%
O=C1/C(=C\c2ccc(O)cc2)SC(=S)N1Cc1ccccc1 -9.6%
COc1ccc(C2C(C#N)=C(N)Oc3n[nH]c(C)c32)cc1Cn1nc(C)c([N+](=O)[O-])c1C (stereo unspecified) -12.1%
Cc1cc(C(=O)CN2C(=O)c3ccccc3C2=O)c(C)n1Cc1cccs1 13.2%
CCN(CC)CCCNc1ncnc2ccccc12 -25.6%
CC(Cl)C(=O)Nc1ncc(C(F)(F)F)cc1Cl (stereo unspecified) -12%
C/C(CCc1ccc2c(c1)OCO2)=N\N=C1\NC(=O)CC(C(=O)Nc2ccc(Cl)cc2)S1 (stereo unspecified) 3.3%
Cc1ccc(C)c(S(=O)(=O)NCc2ccncc2)c1 34.2%
Nc1cc(-c2ccccc2)nn1Cc1ccccc1 -25.1%
Cc1ccnc(NC(=O)c2ccc(Cl)cc2Cl)n1 14.3%
CCn1cc([N+](=O)[O-])c(C(=O)N2N=C(c3ccc(Cl)c(Cl)c3)CC2c2ccccc2O)n1 (stereo unspecified) -14.7%
O=C(C#Cc1ccccc1)c1ccc([N+](=O)[O-])cc1 38.4%
Cc1ccc(C(=O)N2CCN=C2SCc2ccc([N+](=O)[O-])cc2)cc1 35.5%
COC(=O)c1cc(CSc2ncnc3sccc23)oc1C -1.8%
Cc1[nH]n2c(=O)cc(C(C)C)nc2c1-c1ccccc1 -8.4%
O=C(Cn1cnc2ccccc2c1=O)Nc1cccc(S(=O)(=O)N2CCCCC2)c1 3.7%
Nc1cc(=O)[nH]n1C1CCN(c2ccccc2)CC1 -4%
c1ccc(-c2noc(-c3ccncc3)n2)nc1 -30.8%
CC(=O)NCc1ccc(-c2csc(N)n2)s1 1.1%
Fc1ccc(-c2cnn3c(-c4ccncc4)ccnc23)cc1 -51.9%
Cc1ccc(C(c2nnnn2CS(=O)(=O)c2ccc(C)cc2)N2CCN(c3ncccn3)CC2)cc1 (stereo unspecified) -41.2%
COC(=O)c1ccc2nc(C)c(C)nc2c1 -2.5%
COc1ccc(/C=N/Nc2ncccc2[N+](=O)[O-])c(OC)c1 -42.4%
Cc1[nH]nc2c1C(c1ccc3c(c1)OCO3)C(C#N)=C(N)O2 (stereo unspecified) -33.1%
Cc1ccc(S(=O)(=O)N2CCCCC2)cc1NC(=O)CSc1ncnc2ccccc12 58.7%
Cc1sc2ncnc(Sc3ccccc3C(=O)Nc3ccc(Br)cc3)c2c1C 9.8%
Cc1c(C(=O)N2CCN(c3ccccc3)CC2)sc2nc3n(c(=O)c12)CCC3 0.9%
O=C(/C=C/c1ccc(OC(F)F)cc1)Nc1cccc(S(=O)(=O)NC2=NCCCCC2)c1 -43.6%
O=C(c1cc(-c2ccccc2Cl)nc2ccc(Br)cc12)N1CCN(c2ccccn2)CC1 -7.5%
COC(=O)N/N=C/c1cn(CCCOc2ccccc2)c2ccccc12 25.7%
CN(C(=O)CCN1C(=O)C(C)(C)Nc2ccccc21)c1ccccc1 0.1%
O=C(Nc1ccc(Cl)cc1)Nc1ccccc1Sc1ncc([N+](=O)[O-])s1 -6.5%
O=C(COC(=O)c1ccccc1C(=O)c1ccccc1)Nc1ccc(SC(F)F)cc1 7.1%
COc1ccc(/C=N/Nc2nncc3ccccc23)cc1 0.2%

inhibition, active:
Clc1ccc(-c2cnn3c(-c4ccncc4)ccnc23)cc1 52%
CCCCOc1nc2ccccc2nc1C(C#N)S(=O)(=O)c1ccccc1 (stereo unspecified) 79.5%
COc1cccc(CN(Cc2ccco2)C(c2ccc(F)cc2)c2nnnn2C(C)(C)C)c1 (stereo unspecified) 50.8%
O=C1CC(c2cc(F)ccc2F)c2cc3c(cc2N1)CCC3 (stereo unspecified) 64.2%
CCCOc1ccc(/C=C/C(=O)Nc2ccc([N+](=O)[O-])cc2)cc1 76.6%
CCc1cccc2c(C(=O)COC(=O)c3cccc(S(=O)(=O)N(C)C4CCCCC4)c3)c[nH]c12 77.3%
COc1cccc(-c2nc(-c3ccccn3)no2)c1 65%
NS(=O)(=O)c1cc(C(=O)N2CCNC(=O)C2)ccc1Cl 70.4%
CNC(=O)Cc1csc2ccc(C)cc12 41.4%
Cc1nn(-c2nc3ccccc3[nH]2)c(=O)c2ccccc12 94.4%
Cc1ccc(Nc2ccccc2N)cc1 59.7%
